Screening data deposited in PubChem BioAssay by National Center for Advancing Translational Sciences (NCATS).
KDM5B inh: KDM5B demethylase inhibition | KDM5B demethylase, FDH-coupled NADH fluorescence (FDH is formaldehyde dehydrogenase) | Potency, µM (top dose mostly 57.7 µM), most hits filed as inhibitors | actives 2.6% (n = 220,000); active means well fitted inhibition curve with a large enough effect; further: 0% is about no effect; nearly all actives have a fitted effect of over 70% in size
Target sequence (Q9UGL1 whole entry, looked up): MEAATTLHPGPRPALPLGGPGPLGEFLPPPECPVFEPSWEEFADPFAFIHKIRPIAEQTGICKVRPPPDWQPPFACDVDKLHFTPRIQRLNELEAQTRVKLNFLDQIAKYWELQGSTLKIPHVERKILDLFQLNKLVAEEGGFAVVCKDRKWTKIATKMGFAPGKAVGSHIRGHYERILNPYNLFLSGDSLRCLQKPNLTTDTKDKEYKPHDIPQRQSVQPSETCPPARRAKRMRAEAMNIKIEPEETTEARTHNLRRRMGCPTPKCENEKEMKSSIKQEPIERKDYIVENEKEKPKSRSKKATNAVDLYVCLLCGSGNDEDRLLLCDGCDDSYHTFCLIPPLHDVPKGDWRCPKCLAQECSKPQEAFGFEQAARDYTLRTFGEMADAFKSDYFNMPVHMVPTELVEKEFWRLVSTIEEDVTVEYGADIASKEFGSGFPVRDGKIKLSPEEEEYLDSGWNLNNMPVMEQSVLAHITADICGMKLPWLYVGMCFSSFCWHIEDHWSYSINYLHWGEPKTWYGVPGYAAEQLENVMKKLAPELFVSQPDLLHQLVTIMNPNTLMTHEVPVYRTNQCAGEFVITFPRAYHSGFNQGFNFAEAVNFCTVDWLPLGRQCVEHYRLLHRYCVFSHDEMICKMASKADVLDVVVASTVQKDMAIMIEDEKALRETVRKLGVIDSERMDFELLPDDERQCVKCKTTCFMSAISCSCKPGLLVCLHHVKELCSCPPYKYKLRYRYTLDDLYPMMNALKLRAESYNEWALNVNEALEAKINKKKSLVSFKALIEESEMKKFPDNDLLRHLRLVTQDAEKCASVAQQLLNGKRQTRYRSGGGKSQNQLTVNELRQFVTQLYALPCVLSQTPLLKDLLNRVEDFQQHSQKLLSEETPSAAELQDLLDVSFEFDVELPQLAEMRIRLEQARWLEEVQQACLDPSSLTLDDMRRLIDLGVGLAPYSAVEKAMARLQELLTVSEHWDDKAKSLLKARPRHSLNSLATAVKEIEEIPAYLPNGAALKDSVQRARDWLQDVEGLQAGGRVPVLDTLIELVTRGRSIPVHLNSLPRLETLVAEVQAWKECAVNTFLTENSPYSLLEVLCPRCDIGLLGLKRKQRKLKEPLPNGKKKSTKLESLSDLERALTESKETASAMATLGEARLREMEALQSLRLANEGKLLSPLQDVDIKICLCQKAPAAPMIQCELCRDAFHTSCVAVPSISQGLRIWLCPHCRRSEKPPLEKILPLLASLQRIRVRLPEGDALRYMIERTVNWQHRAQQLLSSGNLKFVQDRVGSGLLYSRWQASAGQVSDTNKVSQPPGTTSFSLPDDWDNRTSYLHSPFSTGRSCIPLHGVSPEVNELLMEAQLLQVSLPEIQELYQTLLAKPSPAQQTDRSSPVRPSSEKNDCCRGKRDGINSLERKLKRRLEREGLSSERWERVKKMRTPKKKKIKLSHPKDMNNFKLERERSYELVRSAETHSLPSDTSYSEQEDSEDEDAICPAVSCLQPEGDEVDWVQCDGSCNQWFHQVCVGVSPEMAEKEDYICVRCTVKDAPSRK
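Here, H3K4me3 peptide (12.5 µM in substrate mix) is demethylated by KDM5BΔAP, 200 nM final, after 10 min compound exposure. Formaldehyde product is coupled through FDH (0.25 U/mL in mix) to NADH fluorescence; 30-min ΔRFU feeds dose-response curves.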
An asterisk follows results filed as active; i = inactive. This is one part of a sample in which hits are shown more often than they occur. Potency means the concentration at half of the fitted maximal effect.

SMILES	KDM5B inh
O=C(NCc1nnc2c(-c3nc(C4CC4)no3)cccn12)C1CCCC1	28µM*
CCn1cc(S(=O)(=O)NCC2Cn3cccc3C(=O)N2Cc2ccccc2)cn1 (centres undefined)	i
COc1ccc(CN(C)CC(=O)Nc2cc(C)nn2-c2ccccc2C)cc1	i
COc1ccc(Cl)cc1-n1cc(-c2ccccc2)nc1SCC(=O)Nc1ccc(C)cc1	i
CN(C)C(=O)c1cc(C(C)(C)C)c2cccn2n1	i
CN(CC(=O)Nc1cccc(F)c1)C(=O)Cc1csc(-c2ccccc2)n1	i
CN1CCCN(C(=O)C2CCCN(Cc3ccncc3)CCC(=O)NCC2)CC1 (centres undefined)	i
CSc1ccc(NC(=O)Nc2cc(F)ccc2F)cc1	i
CC(C)CCN1CCC(N2CCN(Cc3cccnc3)CC2)C1=O (centres undefined)	i
CN(C)CCNC(=O)c1nc(-c2cccc(N3CCOCC3)c2)cc2c1ccn2C	i
Cc1ccc(O)c(C(=O)/C=C/c2ccc(Cl)cc2Cl)c1	i
CCN1CCN(c2ccc(NC(=O)c3ccc(OC)c(F)c3)cc2C)CC1	i
COc1cccc(-c2nnnn2[C@H]2CO[C@H]3[C@@H]2OC[C@@H]3NS(=O)(=O)c2ccc(NC(C)=O)cc2)c1	i
COc1ccc(NC(=O)N2CCN(c3cnccn3)CC2)cn1	i
CCOC(=O)CSC1=C(C#N)C(c2ccc(O)c(OC)c2)CC(=O)N1 (centres undefined)	i
Cc1cc(=O)n(CC(=O)Nc2cccc(C)c2C)c(N2CCc3ccccc3C2)n1	i
CC(c1nc(N)nc(N(C)C)n1)N(C)CCOc1ccc(Cl)cc1 (centres undefined)	i
O=c1cc(-c2cnccn2)oc2c(Nc3ccccn3)nccc12	40µM*
O=C(O)COCC(=O)N[C@H]1CCN2C(=O)c3cc(-c4ccccc4)ccc3NC(=O)[C@H]12	i
CC(=O)c1c(C)[nH]c(C(=O)NCCc2ccc(F)cc2)c1C	i
CCn1cnc2c1c(=O)n(CC(=O)N(C)Cc1cccs1)c(=O)n2Cc1ccccc1	i
COc1ccc(-c2noc([C@@H]3Cc4nc[nH]c4CN3C(=O)CSCC(=O)O)n2)cc1	i
Cc1ccccc1S(=O)(=O)Cc1ccc(C(=O)NCCN(C)C)o1	i
CC(O)CNS(=O)(=O)c1ccc(Cl)c(C(=O)O)c1 (centres undefined)	i
COCCC(=O)NC(C)C(=O)N1CCN(c2ccccn2)CC1 (centres undefined)	25µM*
SMILES	KDM5B inh
O=C(c1nc(-c2ccc(F)cc2)c2ccccn12)N1CCCC1	i
O=C(Cn1nc(-c2ccc(F)cc2)c2ccccc2c1=O)N1CCOCC1	i
O=C(NCc1ccc(Cl)nc1)c1ccc2cncn2c1	35µM*
COc1ccccc1-c1noc(CSc2nc(C3CC3)n(-c3ccccc3)n2)n1	i
COc1ccc(/C=C(\C#N)C(=O)C(C)(C)C)c(OC)c1	i
CCn1nc(C(=O)NCC(C)(C)N2CCCCC2)c2ccccc2c1=O	i
CCc1cccc(NC(=O)C2CCc3ncc(-c4ccsc4)n3C2)c1 (centres undefined)	i
Cc1cn2nc(C(=O)Nc3ccc(F)c(F)c3)cc2c(N(C)Cc2ccccc2)n1	32µM*
COc1ccc(NC(=O)NC[C@@H]2C=C(C)[C@H](CC(=O)NCCN(C)C)C[C@H]2C(C)C)cc1	i
Cc1c(NC(=O)NCc2ccccc2)cccc1C(N)=O	i
CCCCCNC(=O)Cc1csc2nc(C)c(-c3cc(C)n(-c4cccc(C)c4C)n3)c(=O)n12	32µM*
COc1cccc(NC(=O)CNc2ccccc2C(=O)NC2CC2)c1	i
CC1=C(C(=O)Nc2ccc(Cl)cc2)C(c2ccncc2)n2ncc(C(=O)Nc3ccccc3)c2N1 (centres undefined)	i
CC(C)C(=O)Nc1ccc(I)cc1Cl	i
CCCCOC(=O)CNc1nc(-c2ccccc2)c2cc(C)ccc2n1	i
CCCc1noc(-c2cccn3c(CNC(=O)C4CCCC4)nnc23)n1	28µM*
COc1ccc(C)cc1NC(=O)CNC(=O)CNc1ccc(C)cc1Br	i
CN(C)c1ccc(SSc2ccc(N(C)C)cc2)cc1	i
O=C1NC2(CCN(CC3CCCCC3)C2)Oc2ccccc21 (centres undefined)	i
Cc1cc(NC(=O)C2CCCN(S(=O)(=O)c3ccc4[nH]c(=O)oc4c3)C2)ccc1Br (centres undefined)	i
Cc1ccc2oc(=O)cc(CN(Cc3ccccc3)Cc3ccco3)c2c1	i
COc1ccc(-c2cc3c(=O)n(CCNC(=O)c4ccc5c(c4)OCO5)ccn3n2)cc1	6.3µM*
Cc1cccc(C)c1OCCCN	i
O=S(=O)(NCc1ccccc1)NCc1noc(C2CCCO2)n1 (centres undefined)	i
CCn1c(SCC(=O)c2ccc(C#N)cc2)nnc1-c1ccccc1	i
SMILES	KDM5B inh
Cc1c(CCC(=O)NCCc2cccc(F)c2)c(=O)oc2cc(O)ccc12	i
O=C(NC12CC3CC(CC(C3)C1)C2)C12CC3CC(C1)CC(c1ccccc1)(C3)C2	i
Cc1cc2cc(-c3c(C)noc3C)nc(-c3cccc([S+](C)(=O)[O-])c3)c2o1	32µM*
Cn1cnc(C(=O)N[C@@H]2[C@@H](Cc3ccccc3)[C@H]3OCC[C@@H]23)c1	i
CCn1cc(CN2CCN(C(=O)CCc3ccccc3)CC2)ccc1=O	7.1µM*
Cc1csc(C(C#N)C(=O)CSc2ccc3c(c2)OCCCO3)n1 (centres undefined)	i
Cc1nnsc1C(=O)N[C@H]1CCN2C(=O)N(c3ccc(F)c(Cl)c3)C(=O)[C@@H]2C1	i
COc1cc(-c2ccnc3nc(CC(C)C)nn23)cc(OC)c1OC	18µM*
CCCNc1c(NC(=O)Cc2cccs2)c(=O)oc2ccccc12	i
CNC(=O)c1cc2cccnn2n1	32µM*
COc1ccc(OC)c(NC(=O)c2nnn3c2COC(c2ccc(Cl)cc2)C3)c1 (centres undefined)	i
CC(C)C(=O)Nc1ccc(C2(C(=O)N3CCCCC3)CCCCC2)cc1	i
O=C(c1ccc(Cn2cc(Cl)cn2)cc1)N1CCN(Cc2cccc(C(F)(F)F)c2)CC1	i
COc1ccc2c(c1)OCC(CNC(=O)c1csc(C(C)=O)c1)C2 (centres undefined)	i
Cc1ccc(Cl)cc1-n1nc(-c2c(C)nc3scc(CC(=O)N4CCOCC4)n3c2=O)cc1C	28µM*
Cc1ccccc1C(=O)c1ccccc1	i
CN1CCN(CCNC(=O)CCc2ccc3c(c2)CN(S(C)(=O)=O)CCO3)CC1	i
CN(Cc1ccc2ccccc2c1)C(=O)CCc1ncc(-c2ccccc2F)o1	i
CCc1nc(C)c(C(=O)N[C@H]2COC[C@H]2Cc2cc(C)no2)s1	i
CN(C)c1ccc(-c2nc(-c3nnn4c3COC(c3ccccc3Cl)C4)no2)cc1 (centres undefined)	25µM*
COCCN1C(=O)c2cccn2CC1CNC(=O)c1n[nH]c2ccccc12 (centres undefined)	i
CCCC(=O)NC1CCN(c2cnn(CC3CC3)c(=O)c2)CC1	i
CN(C)C(=O)c1ccc2c(c1)NC(C)(CCCCc1ccccc1)CO2 (centres undefined)	i
COc1cccc(N2C(=O)NC(=NC3CCCCC3)C23CCCN(C(=O)c2ccccc2OC)C3)c1 (centres undefined)	i
